Screening results as filed in PubChem BioAssay.
The full list was thinned out, with hits kept by preference.
Tb PGK inh – blocks T. brucei phosphoglycerate kinase; P07378; PGK/GAPDH coupled, Kinase-Glo luminescence, 60 min; Potency, µM (top dose mostly 57.5 µM), most hits filed as inhibitors; 380,000 tested, 0.043% active; AID 602233; note: nearly all actives have a fitted effect of over 60% in size
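Luminescent ATP detection (Kinase-Glo Plus) follows a 60-minute room-temperature incubation, with wells lacking PGK as controls. Buffer: 100 mM TEA (pH 7.6), 5 mM MgCl2, 0.01% Tween-20. Coupling enzyme GAPDH (100 nM final) supplies unstable 1,3-BPG in-well.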
PI4K2A block – inhibitors of human PI4K2A | purified PI4K2A, ADP-Glo luminescence, 1 h; stronger effect = lower value | activity change, negative = inhibition, % at 76.9 µM | 420,000 tested, 0.13% active | AID 1346378; in the data active = activity change below about -50%; inconclusive = mostly about -30% to -49%
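Compounds are screened against recombinant PI4K2A using PI as substrate and ATP, the latter dispensed at 300 microM. Reactions run one hour at ambient temperature before ADP-Glo detection; full inhibition defined by wells lacking enzyme.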
Tb PFK inh – blocks T. brucei phosphofructokinase; O15648; T. brucei PFK, ADP-Glo luminescence; Potency, µM (top dose mostly 57.5 µM), most hits filed as inhibitors; 330,000 tested, 0.17% active; note: nearly all actives have a fitted effect of over 60% in size
Target sequence (O15648 whole entry, looked up): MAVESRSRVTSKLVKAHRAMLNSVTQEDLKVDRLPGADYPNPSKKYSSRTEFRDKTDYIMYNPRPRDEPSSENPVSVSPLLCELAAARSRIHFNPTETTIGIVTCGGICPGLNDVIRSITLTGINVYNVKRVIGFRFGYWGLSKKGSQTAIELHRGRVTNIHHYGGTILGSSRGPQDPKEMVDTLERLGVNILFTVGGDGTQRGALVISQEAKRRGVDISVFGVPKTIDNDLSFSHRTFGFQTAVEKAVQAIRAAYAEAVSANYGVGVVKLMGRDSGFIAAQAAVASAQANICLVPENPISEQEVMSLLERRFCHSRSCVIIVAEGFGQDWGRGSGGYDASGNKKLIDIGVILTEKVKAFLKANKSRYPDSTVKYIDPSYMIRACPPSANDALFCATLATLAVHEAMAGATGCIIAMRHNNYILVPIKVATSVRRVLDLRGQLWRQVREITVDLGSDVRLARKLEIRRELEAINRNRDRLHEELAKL
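PFK 1.25 nM, F6P 0.5 mM, ATP 0.1 mM, 0.1 M TEA pH 8.0, 5 mM MgCl2, 0.01% Tween20, 0.1% BSA; 45 min RT. ADP-Glo readout. qHTS titration up to 57 uM; curves fitted, compounds curve-classed.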
PI5P4Ka inh – inhibitors of human PI5P4K alpha; PI5P4Kalpha enzyme, ADP-Glo luminescence, 60 min; stronger effect = lower value; 330,000 tested, 1.2% active; AID 652105; max response, %; active = max response of -50% or lower; inconclusive = between -30% and -50%; inactive = -30% or higher; note: value at the top dose of about 77 µM
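Controls without substrate or without enzyme flank wells where PI5P4Kalpha converts substrate using 5 microM ATP (final). Incubation lasts 60 minutes at room temperature; ADP formed is read by ADP-Glo luminescence.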
Pin1 inhibitor – human Pin1 inhibition. Q13526. Pin1 FP peptide displacement, HiFluor488, 10 min. Potency, µM (series often up to 115 µM), actives largely listed as inhibitors. 390,000 tested, 0.009% active. AID 504891; active = well fitted inhibition curve with a large enough effect in the polarisation, with a control signal flat, not every such curve was filed as active; inconclusive = small, poorly fitted or top-dose-only effect, or effect the other way, or a change in a side signal; inactive = no such curve, though single readings can be large or run the other way; the % refers to the polarisation
ADP-Glo interf – counter-screen for PI5P4K inhibitors: ADP-Glo detection interference, no enzyme; shares compounds with PI5P4Ka inh; ADP-Glo detection counter-screen, luciferase luminescence, no enzyme; Potency, µM (series often up to 76.9 µM), usual class: inhibitors; 1,100 tested, under 10 active
Each line names hits and unclear results; the compound was inactive in the other large screens (follow-up assays come after a bar, where shown). Unless noted, calls come from the whole dose curve; as a rule, active = well fitted curve in the direction sought with a large enough effect; inconclusive = small, poorly fitted or top-dose-only effect, or another doubt; inactive = no such curve, though single readings can be large; an effect the other way counts as inactive or inconclusive.

CCOC(=O)Cc1cnc(NC(=O)CSc2nc(C)cc(C)n2)s1	none
COc1cc(C2c3c(-c4ccc(C)cc4)n[nH]c3C(=O)N2c2ccc(F)cc2)ccc1O (stereo unspecified)	none (no result: Tb PFK inh, PI5P4Ka inh)
COc1cc(OC)cc(C(=O)NNC(=O)c2ccccn2)c1	none
Cc1ccccc1COc1ccc(/C=C(\C#N)C(N)=O)cc1	none
CC1CCCC(NC(=O)COC(=O)c2ccccc2Sc2ccccc2C#N)C1C (stereo unspecified)	none
CC(C)(C)c1csc(NC(=O)c2ccc3nccnc3c2)n1	PI5P4Ka inh -52.4 | ADP-Glo interf inactive
CC1(C)Cc2c(cnn2-c2cccc(F)c2)C(NC(=O)CCc2cnccn2)C1 (stereo unspecified)	none
O=C(NC1CCCCC1)C(c1ccncc1)n1c(=O)c(-c2ccccc2)nc2ccccc21 (stereo unspecified)	none (no result: Tb PGK inh, Tb PFK inh, Pin1 inhibitor)
Cc1cc(NC(=O)c2ccc(Cl)cc2)c(C)cc1O	none
Cc1ccn2c(=O)nc(SCC(=O)NCc3ccccc3Cl)nc2c1	PI5P4Ka inh -58.8, Pin1 inhibitor inconclusive | ADP-Glo interf inactive
COc1ccccc1N1CCN(C2CCCN(C(=O)c3cc(C)oc3C)C2)CC1 (stereo unspecified)	none
C=CCn1c(COc2ccccc2)nnc1SCc1ccc(C#N)cc1	none
CCN1CCN(Cc2ccc(NC(=O)c3ccc(C)c(NC(=O)c4cc(-c5ccc(Br)cc5)n[nH]4)c3)cc2C(F)(F)F)CC1	PI5P4Ka inh -57.0 | ADP-Glo interf inactive
COc1ccc(-c2csc(NC(=S)NC(=O)c3cccs3)n2)cc1Br	none
Cn1nnnc1SCc1nc2scc(-c3ccc(Cl)cc3)c2c(=O)[nH]1	PI5P4Ka inh -68.2, Pin1 inhibitor inconclusive | ADP-Glo interf inactive
O=C(COc1cccc2ccccc12)Nc1ccc(Cl)cc1C(=O)O	PI5P4Ka inh -54.1 | ADP-Glo interf inactive
CC(c1ccccc1)c1nnc(NC(=O)Nc2ccccc2)s1 (stereo unspecified)	none
NC(=O)C1CCN(CC(=O)Nc2ccc3c(c2)OCCO3)CC1	PI5P4Ka inh -63.2, Pin1 inhibitor inconclusive | ADP-Glo interf inactive
COc1cccc(N2CCN(C(=O)c3ccc(CS(=O)c4ccccc4C)o3)CC2)c1 (stereo unspecified)	none | ADP-Glo interf inactive
COc1cccc(N2CCN(C(=O)c3ccc(CS(=O)c4ccccc4Cl)o3)CC2)c1 (stereo unspecified)	none
COc1cccc(/C=C(/C#N)c2ccc(Cl)cc2)c1OCc1cccc(C(=O)O)c1	none
C/C(N)=C(/C#N)C(=O)CSc1nc2ccccc2c(=O)n1Cc1ccc(C)cc1	none
CCOC(=O)CSc1ccc2nnc(-c3cccs3)n2n1	PI5P4Ka inh -50.7 | ADP-Glo interf inactive
COc1ccccc1CNC(=O)COC(=O)c1cc(C)nc2ccccc12	none
CC(=O)c1ccc(NC(=O)CC2Nc3cccc4cccc(c34)NC2=O)cc1 (stereo unspecified)	PI4K2A block inconclusive, PI5P4Ka inh -54.5 | ADP-Glo interf inactive
O=C(NCC(F)(F)F)c1ccc2sc([C@H]3C[C@H](O)[C@@H](CO)O3)nc2c1	none (no result: Tb PGK inh, Tb PFK inh, Pin1 inhibitor)
Cc1cc(NC(=S)Nc2cccnc2)ccc1Br	none
Cc1cc2ccccc2nc1SCC(=O)NC1CCCC1	PI5P4Ka inh -64.6 | ADP-Glo interf inactive
Cc1ccc(CSCC(=O)N2CCOCC2)cc1	PI5P4Ka inh -51.5 | ADP-Glo interf inactive
O=C(NCc1ccco1)C1Cc2c(-c3cccc(F)c3)ccnc2O1 (stereo unspecified)	PI5P4Ka inh -65.0 (no result: Tb PGK inh, Tb PFK inh, Pin1 inhibitor) | ADP-Glo interf inactive
Cn1nnc2cc(C(=O)NC3CC3)ccc21	PI5P4Ka inh -58.9 (no result: Tb PFK inh) | ADP-Glo interf inactive
O=C(O)C1CSC(c2coc3ccccc3c2=O)N1 (stereo unspecified)	PI5P4Ka inh -66.7, Pin1 inhibitor inconclusive | ADP-Glo interf inactive
S=C(NCc1ccccc1)N1CCc2ccccc2C1	PI5P4Ka inh -93.2 | ADP-Glo interf inactive
COc1ccccc1N1CCN(CC(C)N(C(=O)C2CCCCC2)c2ccccn2)CC1 (stereo unspecified)	none
CC1=C(C(=O)OCc2ccccc2)C(c2cccc(Cl)c2Cl)NC(=O)N1CCCCCC(=O)O (stereo unspecified)	none
CCCCCNC(=O)C(c1ccc(OC)cc1)n1c(=O)c(-c2ccco2)nc2ccccc21 (stereo unspecified)	none (no result: Tb PGK inh, Tb PFK inh, Pin1 inhibitor)
